The values that follow come from a collection of fitness landscapes (doi:10.1016/j.celrep.2020.107928).

Over roughly 81,000 sequences, “one-hybrid fitness for binding NBS DNA” has its median near -0.1; the highest 2% begin near 0.36. This is one part of a sample in which the highest values are shown more often than they occur.

B1: Caulobacter ParB omega fusion; a variant is named by its letters at X, in order, B8GW30 (parent)
chain: MESVVVGEPGMSEGRRGLGRGLSALLGEVDAAPAQAPGEQLGGSREAPIEILQRNPDQPRRTFREEDLEDLSNSIREKGVLQPILVRPSPDTAGEYQIVAGERAWRAAQRAGLKTVPIMVRELDDLAVLEIGIIENVQRADLNVLEEALSYKVLMEKFERTQENIAQTIGKSXSHVANXMRLLXLPDEVQSYLVSGELTAXHARAIAAAADPVALAKQIIEGGLSVRETEALARKAPNLSAGKSKGGRPPRVKDTDTQALESDLSSVLGLDVSIDHRGSTGTLTITYATLEQLDDLCNRLTRGI

This assay covers variants of B1. The experiment in a line: one-hybrid fitness for binding NBS DNA (the Noc-binding site; scaled: cognate 1, non-cognate 0); higher = stronger binding. The settings on record: with NBS DNA site. In short, it runs like this:
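Fitness is the rescaled log change in variant-to-wild-type read ratio, measured by Illumina sequencing of plasmids before and after bacterial one-hybrid selection. The scale puts cognate at 1 and non-cognate at 0. Selection of Caulobacter ParB libraries, four specificity codons randomised, took place in E. coli USO with a HIS3 reporter, site 19 bp from the promoter, over 48 hours at 37°C on M9-minus-histidine with 0.1 mM IPTG and 5 mM 3-AT.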
Take RIKD: the “one-hybrid fitness for binding NBS DNA” value was no more than 0.2.
With RAKR, the “one-hybrid fitness for binding NBS DNA” value is 0.668.
Consider RMKR, for which the “one-hybrid fitness for binding NBS DNA” value came out at 0.738.
As for RAKP, the “one-hybrid fitness for binding NBS DNA” value was no more than 0.2.
In the case of RGYR, the “one-hybrid fitness for binding NBS DNA” value is no more than 0.2.
Take RIKR: the “one-hybrid fitness for binding NBS DNA” value was 0.675.
For the variant IRVQ, the “one-hybrid fitness for binding NBS DNA” value came to 0.203.
As to VYLC, the “one-hybrid fitness for binding NBS DNA” value was no more than 0.2.
Consider TESV, for which the “one-hybrid fitness for binding NBS DNA” value was no more than 0.2.
In the case of QVNP it was no more than 0.2.
Turning to GTKF, the “one-hybrid fitness for binding NBS DNA” value was no more than 0.2.
In the case of LEMR it was no more than 0.2; in that of RFPS, no more than 0.2.
In the case of QVIH, the “one-hybrid fitness for binding NBS DNA” value was no more than 0.2.
In the case of GACL, the “one-hybrid fitness for binding NBS DNA” value was no more than 0.2.
For the variant RWVM, the “one-hybrid fitness for binding NBS DNA” value is 0.413.
For the variant RLVR, the “one-hybrid fitness for binding NBS DNA” value was 0.257.
On to RSVR, for which the “one-hybrid fitness for binding NBS DNA” value came out at 0.293.
Regarding RWKM, the “one-hybrid fitness for binding NBS DNA” value was no more than 0.2.
For RLKH, the “one-hybrid fitness for binding NBS DNA” value worked out at 0.35.
Turning to RFKR, the “one-hybrid fitness for binding NBS DNA” value turned out to be 0.522.
NFKR: the “one-hybrid fitness for binding NBS DNA” value is no more than 0.2.
Take RFVR: the “one-hybrid fitness for binding NBS DNA” value is no more than 0.2.
Then RLKR, with 0.686; and RSKR, with 0.682; and RWYM, with no more than 0.2.
Take RSKN: the “one-hybrid fitness for binding NBS DNA” value is no more than 0.2.
As for YFYC, the “one-hybrid fitness for binding NBS DNA” value was no more than 0.2.
Then QASC, with no more than 0.2; and LDYW, with no more than 0.2.
For GGII, the “one-hybrid fitness for binding NBS DNA” value is no more than 0.2.
In the case of RDKR it was no more than 0.2; in that of RWKR, 0.372.
In the case of RWVR it was 0.259; in that of RPKR, no more than 0.2.
RHVR: the “one-hybrid fitness for binding NBS DNA” value worked out at 0.248.
For the variant RCKR, the “one-hybrid fitness for binding NBS DNA” value turned out to be 0.76.
Consider RHKR, for which the “one-hybrid fitness for binding NBS DNA” value amounted to 0.701.
Take RHKH: the “one-hybrid fitness for binding NBS DNA” value stood at 0.326.
Consider RWKP, for which the “one-hybrid fitness for binding NBS DNA” value was no more than 0.2.
In the case of FTQR it was no more than 0.2; in that of PCEF, no more than 0.2; in that of PQIS, no more than 0.2.
On to NIFS, for which the “one-hybrid fitness for binding NBS DNA” value is no more than 0.2.
In the case of NWPM, the “one-hybrid fitness for binding NBS DNA” value was no more than 0.2.
For QHVW, the “one-hybrid fitness for binding NBS DNA” value is no more than 0.2.
In the case of NGRT it was no more than 0.2.
Then SSRN, with no more than 0.2; and GTQF, with no more than 0.2; and RRYN, with 0.26.
Consider RRPC, for which the “one-hybrid fitness for binding NBS DNA” value was found to be 0.249.
For the variant RCES, the “one-hybrid fitness for binding NBS DNA” value was determined as 0.207.
Turning to RRIN, the “one-hybrid fitness for binding NBS DNA” value was 0.206.
Take RRES: the “one-hybrid fitness for binding NBS DNA” value stood at 0.578.
Turning to RRRN, the “one-hybrid fitness for binding NBS DNA” value was found to be 0.618.
Consider RCIC, for which the “one-hybrid fitness for binding NBS DNA” value was no more than 0.2.
Then RREN, with no more than 0.2.
With RRIH, the “one-hybrid fitness for binding NBS DNA” value was found to be 0.338.
Consider RRIS, for which the “one-hybrid fitness for binding NBS DNA” value is 0.661.
In the case of RCRN, the “one-hybrid fitness for binding NBS DNA” value came out at 0.23.
For RRIC, the “one-hybrid fitness for binding NBS DNA” value was 0.399.
Consider NKTG, for which the “one-hybrid fitness for binding NBS DNA” value was no more than 0.2.
As for YEAN, the “one-hybrid fitness for binding NBS DNA” value was no more than 0.2.
In the case of WTTS, the “one-hybrid fitness for binding NBS DNA” value was no more than 0.2.
For the variant MTMK, the “one-hybrid fitness for binding NBS DNA” value was no more than 0.2.
Regarding HRPA, the “one-hybrid fitness for binding NBS DNA” value is no more than 0.2.
As to GPSL, the “one-hybrid fitness for binding NBS DNA” value is no more than 0.2.
Then CRYG, with no more than 0.2; and RRRS, with 0.74.
In the case of RRYD it was no more than 0.2; in that of RRPD, no more than 0.2.
Take RRRD: the “one-hybrid fitness for binding NBS DNA” value was determined as 0.202.
Then RRRP, with 0.283; and RPYS, with no more than 0.2; and RRPN, with no more than 0.2.
For the variant RRYS, the “one-hybrid fitness for binding NBS DNA” value worked out at 0.661.
Then RRPS, with 0.568; and VRHA, with no more than 0.2.
With LNEM, the “one-hybrid fitness for binding NBS DNA” value was no more than 0.2.
Then ADCG, with no more than 0.2; and SSQM, with no more than 0.2; and DSAV, with no more than 0.2.
For the variant PELK, the “one-hybrid fitness for binding NBS DNA” value was no more than 0.2.
Regarding STQD, the “one-hybrid fitness for binding NBS DNA” value is no more than 0.2.
In the case of GVGA it was no more than 0.2.
In the case of SIFQ it was no more than 0.2; in that of KPTR, no more than 0.2.
Then KRTT, with 0.583; and KRTP, with no more than 0.2; and NRTT, with no more than 0.2.
With KRTS, the “one-hybrid fitness for binding NBS DNA” value worked out at 0.448.
For the variant KCTR, the “one-hybrid fitness for binding NBS DNA” value is no more than 0.2.
As to KRTN, the “one-hybrid fitness for binding NBS DNA” value was no more than 0.2.
In the case of KCTT it was no more than 0.2.
On to KRTR, for which the “one-hybrid fitness for binding NBS DNA” value was 0.563.
Turning to EFMG, the “one-hybrid fitness for binding NBS DNA” value was no more than 0.2.
Turning to NTNM, the “one-hybrid fitness for binding NBS DNA” value was no more than 0.2.
Turning to VSAH, the “one-hybrid fitness for binding NBS DNA” value is no more than 0.2.
Turning to AAKR, the “one-hybrid fitness for binding NBS DNA” value stood at 0.205.
In the case of NKSI it was no more than 0.2; in that of GMFR, no more than 0.2.
With SFAG, the “one-hybrid fitness for binding NBS DNA” value was no more than 0.2.
Then TCHR, with no more than 0.2.
Turning to TCNR, the “one-hybrid fitness for binding NBS DNA” value is no more than 0.2.
Consider TRNR, for which the “one-hybrid fitness for binding NBS DNA” value was determined as 0.466.
In the case of TRHR it was 0.409; in that of TCRR, 0.333; in that of TRDR, no more than 0.2.
Consider TCGR, for which the “one-hybrid fitness for binding NBS DNA” value is no more than 0.2.
Take TRGR: the “one-hybrid fitness for binding NBS DNA” value worked out at 0.389.
Turning to TRRR, the “one-hybrid fitness for binding NBS DNA” value turned out to be 0.682.
Consider TRYR, for which the “one-hybrid fitness for binding NBS DNA” value was 0.301.
For the variant ARGR, the “one-hybrid fitness for binding NBS DNA” value is no more than 0.2.
Take TRHN: the “one-hybrid fitness for binding NBS DNA” value was no more than 0.2.
As for RYPE, the “one-hybrid fitness for binding NBS DNA” value is no more than 0.2.
Take FLFY: the “one-hybrid fitness for binding NBS DNA” value was no more than 0.2.
In the case of CVRG it was no more than 0.2; in that of MMMT, no more than 0.2; in that of PQRS, no more than 0.2.
In the case of PARP it was no more than 0.2.
Turning to AWAT, the “one-hybrid fitness for binding NBS DNA” value is no more than 0.2.
Take NMTI: the “one-hybrid fitness for binding NBS DNA” value is no more than 0.2.
As to LVAP, the “one-hybrid fitness for binding NBS DNA” value is no more than 0.2.
In the case of RIFS, the “one-hybrid fitness for binding NBS DNA” value is 0.214.
For RIRD, the “one-hybrid fitness for binding NBS DNA” value is no more than 0.2.
As to RIRP, the “one-hybrid fitness for binding NBS DNA” value is no more than 0.2.
Then RINS, with 0.445; and RIRS, with 0.56.
Consider RIWP, for which the “one-hybrid fitness for binding NBS DNA” value is no more than 0.2.
RIWS: the “one-hybrid fitness for binding NBS DNA” value was 0.397.
In the case of RIYS, the “one-hybrid fitness for binding NBS DNA” value is 0.413.
Take RIDS: the “one-hybrid fitness for binding NBS DNA” value is no more than 0.2.
Turning to RIND, the “one-hybrid fitness for binding NBS DNA” value was no more than 0.2.
As to RIIS, the “one-hybrid fitness for binding NBS DNA” value was no more than 0.2.
Then RIWD, with no more than 0.2.
Take DTYS: the “one-hybrid fitness for binding NBS DNA” value was no more than 0.2.
With SANL, the “one-hybrid fitness for binding NBS DNA” value was no more than 0.2.
Turning to RGWI, the “one-hybrid fitness for binding NBS DNA” value is no more than 0.2.
Turning to YSMI, the “one-hybrid fitness for binding NBS DNA” value is no more than 0.2.
In the case of YTKY it was no more than 0.2; in that of IQNI, no more than 0.2.
Turning to RIHS, the “one-hybrid fitness for binding NBS DNA” value came out at 0.381.
For RIHN, the “one-hybrid fitness for binding NBS DNA” value is no more than 0.2.
For the variant RIHD, the “one-hybrid fitness for binding NBS DNA” value is no more than 0.2.
In the case of NKNM it was no more than 0.2.
As for QYYV, the “one-hybrid fitness for binding NBS DNA” value was no more than 0.2.
As to QYSV, the “one-hybrid fitness for binding NBS DNA” value was no more than 0.2.
In the case of WYRV it was no more than 0.2; in that of IYIV, no more than 0.2; in that of IYVV, no more than 0.2.
In the case of WYCV it was 0.366; in that of QYDV, no more than 0.2; in that of WYVV, no more than 0.2.
In the case of QYVV, the “one-hybrid fitness for binding NBS DNA” value was no more than 0.2.
In the case of QYKV, the “one-hybrid fitness for binding NBS DNA” value turned out to be 0.372.
Then QYRV, with 0.392.
IYPV: the “one-hybrid fitness for binding NBS DNA” value was found to be 0.41.
